Test [1] has as its system Wnt5a (protein binding on small-molecule microarray). The test is described as follows: Wnt5a binders on small-molecule microarray, primary screen, biophysical, 635/667 nm fluorescence (AID 1142).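 Also: fluorescence read at 667 nm with signal to noise per printed feature.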 Conditions: 635 nm fluorescence, higher = more signal.
Test [2] is described as follows: cell viability in Huh7 cells, primary screen, cytotoxicity control for HCV replication inhibitor project, CellTiter-Glo luminescence, basal, 48 h (AID 1143).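 Also: Huh7 hepatoma cells carrying a hepatitis C replication reporter with no stimulus; test concentration not given here.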 As to conditions: Huh7 HCV replicon, higher = more signal, called active from +8 up or from −8 down.
The nature of test [3]: P. aeruginosa biofilm formation inhibitors, primary screen, PAO1 strain, BacTiter-Glo luminescence, LB-PBS (AID 1144). As to conditions: 12 h, higher = more signal.
Test [4] is described as follows: CREB reporter modulators without forskolin, primary screen, cell-based, PC12, CRE-LacZ reporter, unstimulated (AID 1145). As to conditions: no forskolin, luminescence, 4.5 h, higher = more signal, called active from +8 up or from −8 down.
A short description of test [5]: CREB reporter modulators under forskolin, primary screen, cell-based, PC12, CRE-LacZ reporter, forskolin-stimulated (AID 1146).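 Also: PC12 cells with 6xCRE LacZ reporter stimulated by forskolin 10 µM; beta-galactosidase reporter signal reflecting CREB driven transcription.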 Conditions: luminescence, 4.5 h, higher = more signal, called active from +8 up or from −8 down.
In test [6] the target is Streptavidin (Streptomyces avidinii) (UniProt P22629). The test is described as follows: streptavidin binders on small-molecule microarray, primary screen, artefact control for SMM compound annotation, biophysical, 635/667 nm fluorescence (AID 1147).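 Also: signal reflects streptavidin binding to arrayed compounds as a control protein.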 As to conditions: streptavidin binding, higher = more signal.
Streptavidin (Streptomyces avidinii), sequence (P22629 whole entry, looked up): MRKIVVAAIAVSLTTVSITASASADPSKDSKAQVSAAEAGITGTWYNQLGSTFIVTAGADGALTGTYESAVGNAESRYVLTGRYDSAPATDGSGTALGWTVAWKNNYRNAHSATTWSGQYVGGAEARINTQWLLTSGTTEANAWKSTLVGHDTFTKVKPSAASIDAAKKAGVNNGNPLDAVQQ
Test [7] is described as follows: small-molecule binders of probe aInhba, primary screen, biochemical, small-molecule microarray, 635/667 nm fluorescence (AID 1148).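 Also: score merges 667nm spot fluorescence with signal-to-noise for antibody binding to printed compounds.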 Conditions: higher = more signal.
The target of test [8] is Torsin-1A (Homo sapiens) (UniProt O14656). The test is described as follows: torsin A binders from cell lysate, primary screen, small-molecule microarray, wild-type, 635/667 nm (AID 1149). Conditions: COS7 hTOR1A-WT lysate, 635 nm fluorescence, higher = more signal.
Torsin-1A (Homo sapiens), sequence (O14656 whole entry, looked up): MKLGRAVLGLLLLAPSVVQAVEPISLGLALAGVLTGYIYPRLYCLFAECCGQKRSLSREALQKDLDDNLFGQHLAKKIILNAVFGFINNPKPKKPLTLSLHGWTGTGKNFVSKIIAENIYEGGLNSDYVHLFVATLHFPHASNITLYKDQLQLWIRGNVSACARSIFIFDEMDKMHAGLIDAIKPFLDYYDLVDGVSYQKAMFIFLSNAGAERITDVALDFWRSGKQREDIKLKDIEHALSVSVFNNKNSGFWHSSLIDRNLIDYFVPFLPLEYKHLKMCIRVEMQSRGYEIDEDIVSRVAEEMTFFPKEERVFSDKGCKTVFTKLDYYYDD
Test [9] has the same target. The test is described as follows: small-molecule binders of mutant TOR1A in lysate, primary screen, cell lysate, small-molecule microarray, COS7 lysate, 635/667 nm fluorescence (AID 1150).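 Also: score pools 667 nm emission and signal to noise measuring lysate protein binding.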 As to conditions: COS7 hTOR1A mutant lysate, 635 nm fluorescence, higher = more signal.
Test [10] deals with Sonic hedgehog protein (Shh). The test is described as follows: small-molecule binders of Shh protein, primary screen, biochemical, small-molecule microarray, 635/667 nm fluorescence (AID 1151).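 Also: Shh protein binding to compounds spotted on small-molecule microarray slides; score combines spot fluorescence intensity with signal-to-noise across triplicate slides.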 As to conditions: small-molecule microarray binding, 635 nm fluorescence; higher = more signal.
The nature of test [11]: E. coli DRC41 culture turbidity changes, primary screen, E. coli filamentation inducer project, strain DRC41, OD650, 48 h (AID 1152).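 Also: E. coli MC1000 strain DRC41 lacking acrAB efflux pump and sulA.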 As to conditions: E. coli DRC41 (acrAB sulA), higher = more signal, called active from +8 up or from −8 down.
Test [12] can be described thus: small-molecule binders of probe aLefty1, primary screen, biochemical, small-molecule microarray, 635/667 nm fluorescence (AID 1153).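 Also: score merges spot fluorescence with signal-to-noise ratio from the scanned slide images.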 As to conditions: higher = more signal.
Test [13] is described as follows: PSAC antagonists in infected red cells, primary screen, cell-based, P. falciparum Indochina, OD700, 1 h (AID 1154). As to conditions: P. falciparum Indochina infected RBC osmotic lysis, higher = more signal, called active from +8 up or from −8 down.
The nature of test [14]: PSAC antagonists in infected red cells, primary screen, cell-based, P. falciparum Indochina, OD700, 2 h (AID 1155).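 Also: lysis reports solute entry through the parasite surface anion channel PSAC; channel blockers reduce lysis of infected cells.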 As to conditions: P. falciparum Indochina infected erythrocytes, osmotic lysis OD700; higher = more signal, called active from +8 up or from −8 down.
Test [15] can be described thus: osmotic lysis modulators in infected erythrocytes, primary screen, PSAC antagonist project, cell-based, P. falciparum Indochina, OD700, 3 h (AID 1156). Conditions: higher = more signal, called active from +8 up or from −8 down.
A short description of test [16]: PSAC antagonists in infected red cells, primary screen, cell-based, P. falciparum Indochina, OD700, 18 h (AID 1157). Conditions: P. falciparum Indochina infected erythrocytes, osmotic lysis OD700, 18 h; higher = more signal, called active from +8 up or from −8 down.
The nature of test [17]: modulators of S6 phosphorylation in cells, primary screen, cell-based, A549, cytoblot, luminescence, serum-stimulated (AID 1158).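 Also: serum-stimulated A549 lung adenocarcinoma cells; signal is phosphorylated S6 detected by cytoblot immunostaining with HRP secondary.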 As to conditions: A549 phospho-S6 cytoblot, 5 h, higher = more signal.
The target of test [18] is NADPH oxidase 2 (Homo sapiens) (UniProt P04839). The test is described as follows: NOX2-dependent H2O2 signal modulators, primary screen, NOX inhibitor project, cell-based, HEK293-NOX2, PMA-stimulated, Amplex Red fluorescence (AID 1159). Also: test concentration not given here. As to conditions: 45 min, higher = more signal, called active from +8 up or from −8 down.
NADPH oxidase 2 (Homo sapiens), sequence (P04839 whole entry, looked up): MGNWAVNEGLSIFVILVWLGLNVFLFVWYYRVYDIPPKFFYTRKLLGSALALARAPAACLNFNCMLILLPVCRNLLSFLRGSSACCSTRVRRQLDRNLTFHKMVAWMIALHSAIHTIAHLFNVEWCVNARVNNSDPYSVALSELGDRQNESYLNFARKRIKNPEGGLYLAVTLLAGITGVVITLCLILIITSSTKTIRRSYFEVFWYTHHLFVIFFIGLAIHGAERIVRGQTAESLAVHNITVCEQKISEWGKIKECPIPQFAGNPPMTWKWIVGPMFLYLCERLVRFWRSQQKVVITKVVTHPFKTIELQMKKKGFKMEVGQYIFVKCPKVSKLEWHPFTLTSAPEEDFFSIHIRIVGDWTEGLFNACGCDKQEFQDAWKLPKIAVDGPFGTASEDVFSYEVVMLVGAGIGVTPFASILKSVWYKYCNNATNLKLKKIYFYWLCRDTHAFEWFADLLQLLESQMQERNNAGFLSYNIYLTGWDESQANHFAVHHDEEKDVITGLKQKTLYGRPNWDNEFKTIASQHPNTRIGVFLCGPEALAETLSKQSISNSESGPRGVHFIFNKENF
In test [19] the target is NADPH oxidase 4 (Homo sapiens) (UniProt Q9NPH5). The experiment in a line: NOX4-dependent H2O2 signal modulators, primary screen, NOX inhibitor project, cell-based, HEK293-NOX4, tetracycline-induced, Amplex Red fluorescence (AID 1160). As to conditions: 45 min, higher = more signal, called active from +8 up or from −8 down.
NADPH oxidase 4 (Homo sapiens), sequence (Q9NPH5 whole entry, looked up): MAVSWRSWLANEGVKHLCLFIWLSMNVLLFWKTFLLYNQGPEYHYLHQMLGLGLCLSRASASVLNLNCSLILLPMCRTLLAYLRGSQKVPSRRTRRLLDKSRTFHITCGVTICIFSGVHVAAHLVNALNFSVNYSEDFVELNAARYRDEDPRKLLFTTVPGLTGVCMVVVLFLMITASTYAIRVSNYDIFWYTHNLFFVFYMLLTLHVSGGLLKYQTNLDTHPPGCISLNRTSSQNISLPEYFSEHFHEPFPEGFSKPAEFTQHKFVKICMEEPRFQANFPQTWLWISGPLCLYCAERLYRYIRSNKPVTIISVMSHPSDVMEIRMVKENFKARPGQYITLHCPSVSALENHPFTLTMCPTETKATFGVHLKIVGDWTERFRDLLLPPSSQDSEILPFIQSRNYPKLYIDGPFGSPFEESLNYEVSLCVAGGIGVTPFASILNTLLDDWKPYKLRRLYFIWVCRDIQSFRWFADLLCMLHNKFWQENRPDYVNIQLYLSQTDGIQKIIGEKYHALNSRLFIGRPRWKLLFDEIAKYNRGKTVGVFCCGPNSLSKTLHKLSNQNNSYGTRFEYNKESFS
Test [20] concerns the target NADPH oxidase 5 (Homo sapiens) (UniProt Q96PH1). The experiment in a line: NOX5-dependent H2O2 signal modulators, primary screen, NOX inhibitor project, cell-based, HEK293-NOX5, Amplex Red fluorescence (AID 1161). As to conditions: HEK293-NOX5, ionomycin, 45 min, higher = more signal.

Here are results for four compounds from PubChem BioAssay.

Structures are written as SMILES. Calls of active or inactive are those of the source. Unless noted, no rule for the calls is given here.

NADPH oxidase 5 (Homo sapiens), sequence (Q96PH1 whole entry, looked up): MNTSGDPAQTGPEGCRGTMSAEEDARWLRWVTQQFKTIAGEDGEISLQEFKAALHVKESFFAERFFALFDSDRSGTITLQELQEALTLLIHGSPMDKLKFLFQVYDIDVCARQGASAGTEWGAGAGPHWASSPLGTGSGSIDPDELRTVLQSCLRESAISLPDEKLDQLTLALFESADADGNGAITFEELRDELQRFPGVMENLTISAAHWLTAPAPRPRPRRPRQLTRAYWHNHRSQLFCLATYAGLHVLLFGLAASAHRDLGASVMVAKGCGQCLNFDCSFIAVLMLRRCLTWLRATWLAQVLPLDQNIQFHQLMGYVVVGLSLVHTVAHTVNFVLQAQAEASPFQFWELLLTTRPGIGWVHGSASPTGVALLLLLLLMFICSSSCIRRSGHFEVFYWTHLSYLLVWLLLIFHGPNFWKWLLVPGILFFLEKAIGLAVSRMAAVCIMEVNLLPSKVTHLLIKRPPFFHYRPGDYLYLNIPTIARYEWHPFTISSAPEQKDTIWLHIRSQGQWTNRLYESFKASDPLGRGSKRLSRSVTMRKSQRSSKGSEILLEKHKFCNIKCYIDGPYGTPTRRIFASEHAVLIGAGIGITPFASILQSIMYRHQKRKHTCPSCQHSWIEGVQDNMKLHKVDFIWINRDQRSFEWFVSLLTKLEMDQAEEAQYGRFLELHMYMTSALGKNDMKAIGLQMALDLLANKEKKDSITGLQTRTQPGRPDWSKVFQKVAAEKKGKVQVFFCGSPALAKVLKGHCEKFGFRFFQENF

Regarding `O=C1C[C@@](C(=O)NCc2ccccc2)(c2ccc([N+](=O)[O-])cc2)[C@@H](c2ccc(CO)cc2)N1C1CCCCC1`, the composite z-score in test [1] was 0.203; in [6], -0.0057; in test [7], 0.333; in the test with Torsin-1A (Homo sapiens) [8] it was 0.944; with Torsin-1A (Homo sapiens) [9], 0.812; in test [10], 0.998. This compound displayed a composite z-score in [12] of 0.857. Besides, the z-score in [2] is -4.1 (inactive); in test [3], -0.967 (inactive); in test [4] it was 0.531 (inactive); in [5] it was -0.932 (inactive); in test [11], 1.09 (inactive); in test [13], 0.661 (inactive). The z-score is -0.881 (inactive) in [14]; -0.436 (inactive) in [15]; -0.877 (inactive) in test [16]; 1.58 in test [17]; -0.522 (inactive) in test [18]; 0.333 (inactive) in test [19]. The compound further had a z-score in [20] of 0.0696.
Take `COc1ccc(C(O)C2C=CC3C(=O)NC(=O)C3N2Nc2ccc(Cl)cc2Cl)c2ccccc12` (stereo not given): the composite z-score in test [1] is -0.181; in [6] it was 0.767; in test [7], -0.0757; with Torsin-1A (Homo sapiens) [8], -0.392; with Torsin-1A (Homo sapiens) [9] it was 0.275; in [10] it was 0.461. In [12], this compound yielded a composite z-score of 0.379. Besides, the z-score in [2] is -1.74 (inactive); in test [3], -1.13 (inactive); in [4], 1.01 (inactive); in [5], -0.525 (inactive); in [11] it was -0.866 (inactive); in test [13], 2.37 (inactive). In addition, the z-score in test [14] was 1.44 (inactive); in test [15] it was -0.46 (inactive); in test [16] it was 1.78 (inactive); in [17], -0.101; in test [18], -0.0689 (inactive); in test [19] it was -5.63 (inactive). In addition, the z-score in [20] was -1.58.
With `C=CCC(OC(C)=O)[C@@H]1[C@@H](N(Cc2cccc3ccccc23)C(=O)Cc2ccc(OC)cc2)c2cc(OCCCO)ccc2N1C(=O)c1ccc2ccccc2c1` (stereo not given in full), the composite z-score was -0.186 in test [1]; 0.172 in test [6]; -0.152 in test [7]; 0.794 with Torsin-1A (Homo sapiens) [8]; -0.118 with Torsin-1A (Homo sapiens) [9]; 0.239 in test [10]. Besides, in test [12], the composite z-score amounted to 0.147. Also, the z-score was -3.04 (inactive) in test [2]; -0.719 (inactive) in test [3]; 0.0458 (inactive) in test [4]; -0.383 (inactive) in test [5]; 0.808 (inactive) in [11]; 0.79 (inactive) in test [13]. Also, the z-score in test [14] was -0.443 (inactive); in test [15], -0.214 (inactive); in test [16] it was -0.691 (inactive); in test [17], 1.2; in [18], -2.11 (inactive); in [19] it was -1.24 (inactive). This compound also came in with a z-score in test [20] of -0.827.
In the case of `C=CCC(OC(C)=O)[C@@H]1[C@@H](N(Cc2cccc3ccccc23)C(=O)c2ccc(-c3ccccc3)cc2)c2cc(OCCCO)ccc2N1C(=O)Cc1ccc2ccccc2c1` (stereo not given in full), the composite z-score in test [1] was -0.0281; in [6], 0.911; in [7], 0.0108; with Torsin-1A (Homo sapiens) [8], -0.175; with Torsin-1A (Homo sapiens) [9], -0.337; in [10], 0.068. The compound also registered a composite z-score in [12] of -0.0164. The z-score in test [2] is -0.182 (inactive); in test [3], 0.0777 (inactive); in test [4] it was -0.141 (inactive); in [5] it was 0.0677 (inactive); in [11] it was -0.662 (inactive); in test [13] it was 0.36 (inactive). Besides, the z-score in test [14] was 0.35 (inactive); in test [15], -0.428 (inactive); in [16], 0.309 (inactive); in test [17] it was -0.242; in [18], -1.49 (inactive); in [19] it was 1.15 (inactive). In test [20], this compound came in with a z-score of 0.311.
